# Laboratory results: PubChem BioAssay (NCI)
# The panel holds about 79,000 compounds, 15% with a hit somewhere; the sample as a whole holds those more often. A number with no mark means an inactive call. Active and inactive are the calls of the source. Rule as the data show it: active = growth inhibition above about 70%; inactive = the rest.
# Experiments:
# [1] = NCI Yeast Anticancer Drug Screen. Data for the mec2-1 strain (AID 157); conditions: S. cerevisiae mec2-1 strain, hits give high values
# How it was run: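 Cells of the genetically defined mec2-1 yeast strain are incubated with test compound. Inhibition of growth is calculated against vehicle-treated controls.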
# [2] = NCI Yeast Anticancer Drug Screen. Data for the rad14 strain (AID 159);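 also: 0% = growth of vehicle-treated control cultures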; conditions: S. cerevisiae rad14 strain growth inhibition, hits give high values
# How it was run: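 Vehicle-treated cultures served as the baseline for growth inhibition of a DNA repair-mutant yeast strain exposed to each compound.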
# [3] = NCI Yeast Anticancer Drug Screen. Data for the sgs1 mgt1 strain (AID 161);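 also: 0% = growth of cultures given vehicle only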; conditions: S. cerevisiae sgs1 mgt1 strain, hits give high values
# How it was run: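 Genetically altered yeast, compound exposure, growth inhibition relative to vehicle.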
# [4] = NCI Yeast Anticancer Drug Screen. Data for the CLN2oe strain (AID 163);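 also: 0% = growth of vehicle-only control cultures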; conditions: S. cerevisiae CLN2oe strain, hits give high values
# How it was run: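 Strain altered in cell-cycle control, incubated with compound; growth compared to solvent-treated controls.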
# [5] = NCI Yeast Anticancer Drug Screen. Data for the cln2 rad14 strain (AID 165);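 also: 0% = growth equal to vehicle treated cultures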; conditions: S. cerevisiae cln2 rad14 strain, hits give high values
# How it was run: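 The screen exposed genetically defined yeast (cln2 rad14) to test compounds and scored growth inhibition relative to vehicle-treated controls.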
# [6] = NCI Yeast Anticancer Drug Screen. Data for the bub3 strain (AID 167); conditions: S. cerevisiae bub3 mutant strain, hits give high values
# How it was run: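 Inhibition values come from growth of compound-treated mutant yeast normalised to vehicle-treated controls.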
# [7] = NCI Yeast Anticancer Drug Screen. Data for the wt2 strain (AID 169);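 also: 0% = growth of vehicle-treated yeast cultures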; conditions: S. cerevisiae wt2 strain growth inhibition, hits give high values
# How it was run: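 Steps: yeast strain treated with compound; growth recorded; inhibition calculated relative to cultures given vehicle alone.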
# [8] = NCI Yeast Anticancer Drug Screen. Data for the mlh1 strain (AID 171);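 also: 0% = growth of vehicle-treated control cultures of the same strain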; conditions: S. cerevisiae mlh1 strain growth inhibition, hits give high values
# How it was run: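 Yeast screen: mutant strain plus compound, growth scored against vehicle control wells.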
# [9] = NCI Yeast Anticancer Drug Screen. Data for the sgs1 strain (AID 173);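 also: 0% = growth of vehicle-only control cultures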; conditions: S. cerevisiae sgs1 mutant, hits give high values
# How it was run: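 Inhibition of yeast growth served as the measure. The mutant strain was treated with each compound, and growth was normalised to cultures receiving vehicle alone.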
# [10] = NCI Yeast Anticancer Drug Screen. Data for the mlh1 rad18 strain (AID 175); conditions: S. cerevisiae mlh1 rad18 strain growth inhibition, hits give high values
# How it was run: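 Compound-treated yeast growth, normalised to vehicle controls. Strain bears defined DNA repair mutations.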
# [11] = NCI Yeast Anticancer Drug Screen. Data for the rad18 strain (AID 177); conditions: S. cerevisiae rad18 mutant growth inhibition, hits give high values
# How it was run: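 Inhibition values reflect reduced yeast growth compared with vehicle-treated controls, using a strain engineered with a DNA damage repair defect.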
# [12] = NCI Yeast Anticancer Drug Screen. Data for the rad52 strain (AID 147);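 also: 0% = growth of vehicle-treated control cultures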; conditions: S. cerevisiae rad52 mutant growth inhibition, hits give high values
# How it was run: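 Genetically altered yeast (DNA damage repair defect) treated with compound; inhibition calculated relative to vehicle.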
# [13] = NCI Yeast Anticancer Drug Screen. Data for the wt1 strain (AID 149);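 also: 0% = growth of vehicle-treated wt1 cultures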; conditions: S. cerevisiae wt1 strain (SPY 50644) growth inhibition, hits give high values
# How it was run: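 Vehicle-normalised growth inhibition; strain wt1; compound exposure.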
# [14] = NCI Yeast Anticancer Drug Screen. Data for the rad50EPP+ strain (AID 151);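 also: 0% = growth of vehicle-treated control cultures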; conditions: S. cerevisiae rad50 mutant strain, hits give high values
# How it was run: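 Strain rad50EPP+; compound exposure; % growth inhibition vs vehicle.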
# [15] = NCI Yeast Anticancer Drug Screen. Data for the mgt1 strain (AID 153); conditions: S. cerevisiae mgt1 mutant growth inhibition, hits give high values
# How it was run: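 Read-out: yeast growth inhibition vs vehicle control. Strain mgt1, drawn from a panel altered in DNA damage repair or cell cycle control.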
# [16] = NCI Yeast Anticancer Drug Screen. Data for the rad50 strain (AID 155);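 also: 0% = growth of vehicle-only cultures of the same strain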; conditions: S. cerevisiae rad50 strain growth inhibition, hits give high values
# How it was run: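 A DNA repair-deficient yeast mutant serves as the test organism; compound-induced growth inhibition is calculated against vehicle-treated cells.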
# [17] = at 5.0 µM (retest, dose inferred, filed as 0.5)
# [18] = at 50.0 µM (retest, dose inferred, filed as 5.0)
smiles,measurement,setting,value
C/C(=N/NC(=S)Nc1ccccc1C)c1ccccn1,growth inhibition,[1]; [17],-40%
same,growth inhibition,[1]; at 11.0 µM,-9%
same,growth inhibition,[1]; at 33.0 µM,-9%
same,growth inhibition,[1]; [18],1%
same,growth inhibition,[1]; at 50.0 µM,47%
same,growth inhibition,[1]; at 100.0 µM,-6%
same,growth inhibition,[2]; at 1.2 µM,-11%
same,growth inhibition,[2]; at 3.7 µM,-11%
same,growth inhibition,[2]; at 11.0 µM,-11%
same,growth inhibition,[2]; at 33.0 µM,-14%
same,growth inhibition,[2]; at 100.0 µM,-6%
same,growth inhibition,[3]; [17],-35%
same,growth inhibition,[3]; [18],15%
same,growth inhibition,[3]; at 50.0 µM,79.8% (active)
same,growth inhibition,[4]; at 1.2 µM,-8%
same,growth inhibition,[4]; at 3.7 µM,-6%
same,growth inhibition,[4]; at 11.0 µM,-9%
same,growth inhibition,[4]; at 33.0 µM,-11%
same,growth inhibition,[4]; at 100.0 µM,-11%
same,growth inhibition,[5]; [17],12%
same,growth inhibition,[5]; [18],14%
same,growth inhibition,[5]; at 50.0 µM,87.5% (active)
same,growth inhibition,[6]; at 1.2 µM,-7%
same,growth inhibition,[6]; at 3.7 µM,1%
same,growth inhibition,[6]; [17],-32%
same,growth inhibition,[6]; at 11.0 µM,4%
same,growth inhibition,[6]; at 33.0 µM,-2%
same,growth inhibition,[6]; [18],57%
same,growth inhibition,[6]; at 50.0 µM,65%
same,growth inhibition,[6]; at 100.0 µM,-9%
same,growth inhibition,[7]; at 1.2 µM,-6%
same,growth inhibition,[7]; at 3.7 µM,-6%
same,growth inhibition,[7]; at 11.0 µM,-5%
same,growth inhibition,[7]; at 33.0 µM,-5%
same,growth inhibition,[7]; at 100.0 µM,-5%
same,growth inhibition,[8]; at 1.2 µM,-6%
same,growth inhibition,[8]; at 3.7 µM,-7%
same,growth inhibition,[8]; at 11.0 µM,-5%
same,growth inhibition,[8]; at 33.0 µM,-9%
same,growth inhibition,[8]; at 100.0 µM,-6%
same,growth inhibition,[9]; at 1.2 µM,-6%
same,growth inhibition,[9]; at 3.7 µM,-5%
same,growth inhibition,[9]; at 11.0 µM,-5%
same,growth inhibition,[9]; at 33.0 µM,-7%
same,growth inhibition,[9]; at 100.0 µM,-6%
same,growth inhibition,[10]; [17],-15%
same,growth inhibition,[10]; [18],-1%
same,growth inhibition,[10]; at 50.0 µM,86.5% (active)
same,growth inhibition,[11]; at 1.2 µM,0%
same,growth inhibition,[11]; at 3.7 µM,3%
same,growth inhibition,[11]; at 11.0 µM,3%
same,growth inhibition,[11]; at 33.0 µM,-17%
same,growth inhibition,[11]; at 100.0 µM,-4%
CC1=CC(=C(c2ccc(N)c(C)c2)c2ccc(N)c(C)c2)C=CC1=N,growth inhibition,[12]; at 1.2 µM,24%
same,growth inhibition,[12]; at 3.7 µM,41%
same,growth inhibition,[12]; at 11.0 µM,47%
same,growth inhibition,[12]; at 33.0 µM,64%
same,growth inhibition,[12]; at 100.0 µM,97% (active)
same,growth inhibition,[13]; at 1.2 µM,8%
same,growth inhibition,[13]; at 3.7 µM,9%
same,growth inhibition,[13]; at 11.0 µM,7%
same,growth inhibition,[13]; at 33.0 µM,6%
same,growth inhibition,[13]; at 100.0 µM,90% (active)
same,growth inhibition,[14]; at 1.2 µM,8%
same,growth inhibition,[14]; at 3.7 µM,17%
same,growth inhibition,[14]; at 11.0 µM,23%
same,growth inhibition,[14]; at 33.0 µM,30%
same,growth inhibition,[14]; at 100.0 µM,83% (active)
same,growth inhibition,[15]; at 1.2 µM,-2%
same,growth inhibition,[15]; at 3.7 µM,7%
same,growth inhibition,[15]; at 11.0 µM,12%
same,growth inhibition,[15]; at 33.0 µM,39%
same,growth inhibition,[15]; at 100.0 µM,97% (active)
same,growth inhibition,[16]; at 1.2 µM,21%
same,growth inhibition,[16]; at 3.7 µM,10%
same,growth inhibition,[16]; [17],20%
same,growth inhibition,[16]; at 11.0 µM,18%
same,growth inhibition,[16]; at 33.0 µM,22%
same,growth inhibition,[16]; [18],87% (active)
same,growth inhibition,[16]; at 50.0 µM,85.2% (active)
same,growth inhibition,[16]; at 100.0 µM,96% (active)
same,growth inhibition,[1]; at 1.2 µM,1%
same,growth inhibition,[1]; at 3.7 µM,5%
same,growth inhibition,[1]; [17],18%
same,growth inhibition,[1]; at 11.0 µM,3%
same,growth inhibition,[1]; at 33.0 µM,37%
same,growth inhibition,[1]; [18],97% (active)
same,growth inhibition,[1]; at 50.0 µM,89.6% (active)
same,growth inhibition,[1]; at 100.0 µM,96% (active)
same,growth inhibition,[2]; at 1.2 µM,0%
same,growth inhibition,[2]; at 3.7 µM,2%
same,growth inhibition,[2]; at 11.0 µM,-2%
same,growth inhibition,[2]; at 33.0 µM,19%
same,growth inhibition,[2]; at 100.0 µM,97% (active)
same,growth inhibition,[3]; [17],30%
same,growth inhibition,[3]; [18],79% (active)
same,growth inhibition,[3]; at 50.0 µM,83.7% (active)
same,growth inhibition,[4]; at 1.2 µM,19%
same,growth inhibition,[4]; at 3.7 µM,36%
same,growth inhibition,[4]; at 11.0 µM,41%
same,growth inhibition,[4]; at 33.0 µM,50%
same,growth inhibition,[4]; at 100.0 µM,97% (active)
same,growth inhibition,[5]; [17],9%
same,growth inhibition,[5]; [18],75% (active)
same,growth inhibition,[5]; at 50.0 µM,74.5% (active)
same,growth inhibition,[6]; at 1.2 µM,12%
same,growth inhibition,[6]; at 3.7 µM,26%
same,growth inhibition,[6]; [17],18%
same,growth inhibition,[6]; at 11.0 µM,29%
same,growth inhibition,[6]; at 33.0 µM,54%
same,growth inhibition,[6]; [18],97% (active)
same,growth inhibition,[6]; at 50.0 µM,89.8% (active)
same,growth inhibition,[6]; at 100.0 µM,96% (active)
same,growth inhibition,[7]; at 1.2 µM,-33%
same,growth inhibition,[7]; at 3.7 µM,-20%
same,growth inhibition,[7]; at 11.0 µM,-31%
same,growth inhibition,[7]; at 33.0 µM,75% (active)
same,growth inhibition,[7]; at 100.0 µM,97% (active)
same,growth inhibition,[8]; at 1.2 µM,7%
same,growth inhibition,[8]; at 3.7 µM,10%
same,growth inhibition,[8]; at 11.0 µM,14%
same,growth inhibition,[8]; at 33.0 µM,55%
same,growth inhibition,[8]; at 100.0 µM,96% (active)
same,growth inhibition,[9]; at 1.2 µM,5%
same,growth inhibition,[9]; at 3.7 µM,19%
same,growth inhibition,[9]; at 11.0 µM,18%
same,growth inhibition,[9]; at 33.0 µM,51%
same,growth inhibition,[9]; at 100.0 µM,95% (active)
same,growth inhibition,[10]; [17],51%
same,growth inhibition,[10]; [18],94% (active)
same,growth inhibition,[10]; at 50.0 µM,84.8% (active)
same,growth inhibition,[11]; at 1.2 µM,2%
same,growth inhibition,[11]; at 3.7 µM,20%
same,growth inhibition,[11]; at 11.0 µM,20%
same,growth inhibition,[11]; at 33.0 µM,35%
same,growth inhibition,[11]; at 100.0 µM,96% (active)
